Activity calls are given as the source filed them. How the calls were made is not given here.
Potency means the concentration at half of the fitted maximal effect.

The assay has as its system HIV-1 nucleocapsid protein NCp7 (binding to TG oligonucleotide). Description: HIV Nucleocapsid (AID 346).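 Further: potency is for inhibitors that block NC binding and lower polarization.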 The following applies: HIV-1 NC / fluorescein-TGTGTGTG probe, fluorescence polarization. In a few lines: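 Fluorescence polarization readout: labelled TG4xF oligo (10 nM) with 100 nM nucleocapsid protein, high-salt (250mM NaCl) Hepes pH 7.5 buffer containing zinc and fresh reducing agents. Compounds added by pin tool; incubation 1 hr, room temperature.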
In general terms: Polarisation of emitted light reports the rotation of a fluorescent probe.
For the compound `N#CCCn1c(=O)c(-c2cc(F)cc(F)c2)nc2cnc(Oc3ccccc3)nc21`, the Potency was > 20 µM (inactive).

Take `COCCn1c(=O)c(-c2cccs2)nc2cnc(N3CCNCC3)nc21`: the Potency is 13 µM (inactive).

On to `CC(=O)N1CCC2(CCCN(c3ccc(-c4ccccc4)cc3)C2)CC1`, for which the Potency is > 20 µM (inactive).

As to `Cc1cccc(CNc2ncncc2-c2ccccc2C(F)(F)F)c1`, the Potency was > 20 µM (inactive).

For the compound `COc1ccccc1CNc1ncncc1-c1cccnc1`, the Potency was > 20 µM (inactive).

As for `O=C(Oc1ccccc1)N1CCC[C@@]2(CCN(c3ccccc3)C2)C1`, the Potency was > 20 µM (inactive).

`COc1ccc(CNc2ncnc3ccc(-c4ccc(N(C)C)cc4)cc23)c(OC)c1`: the Potency is > 20 µM (inactive).

Turning to `COc1ccc(-c2nc3cnc(N4CCOCC4)nc3n(C[C@H]3CCCO3)c2=O)cc1`, the Potency was > 20 µM (inactive).

As for `COc1cccc(Cn2c(=O)c(-c3cccs3)nc3cnc(Nc4ccccc4)nc32)c1`, the Potency was > 20 µM (inactive).

Take `Cc1ccccc1-c1nccc(-n2ccnc2)n1`: the Potency was > 20 µM (inactive).

For `COc1ccc(NC(=O)N2CC[C@@]3(CCCN(C(C)=O)C3)C2)cc1`, the Potency is > 20 µM (inactive).

`O=C(c1cc(C(F)(F)F)cc(C(F)(F)F)c1)N1CCC2(CCN(Cc3ccccc3)CC2)CC1`: the Potency is > 20 µM (inactive).

Turning to `O=C(c1ccncc1)N1CCC2(CC1)CN(Cc1cc(C(F)(F)F)cc(C(F)(F)F)c1)C2`, the Potency was > 20 µM (inactive).

In the case of `CN1CCN(c2cc(-c3ccccc3Cl)ncn2)CC1`, the Potency is > 20 µM (inactive).

Regarding `CNc1cc(-c2ccccc2C(F)(F)F)ncn1`, the Potency is > 20 µM (inactive).

`Cc1cnc(CNc2cc(-c3cccnc3)ncn2)cn1`: the Potency is > 20 µM (inactive).

`CC(C)NC(=O)N1CC2(CCN(C(=O)c3cccn3C)CC2)C1`: the Potency was > 20 µM (inactive).

Take `COc1ccc(CNc2ncnc3ccc(-c4ccccc4C#N)cc23)c(OC)c1`: the Potency was > 20 µM (inactive).

For `Cc1nc2cnc(N3CCOCC3)nc2n(C[C@H]2CCCO2)c1=O`, the Potency was > 20 µM (inactive).

Turning to `CCNc1ncc2nc(-c3cc(F)cc(F)c3)c(=O)n(CCC#N)c2n1`, the Potency is 19.8 µM (inactive).

On to `CN(C)c1ncc2nc(-c3cccs3)c(=O)n(CCc3ccccc3)c2n1`, for which the Potency was > 20 µM (inactive).

On to `O=C(c1cc(C(F)(F)F)cc(C(F)(F)F)c1)N1CCC[C@@]2(CCN(Cc3nccs3)C2)C1`, for which the Potency is > 20 µM (inactive).

`N#Cc1cccc(-c2cc(NCc3ccccc3)ncn2)c1`: the Potency was > 20 µM (inactive).

On to `CS(=O)(=O)Nc1cccc(-c2nc(NCc3cccnc3)c3ccccc3n2)c1`, for which the Potency is > 20 µM (inactive).

As to `COc1ncc2nc(-c3cccc(C#N)c3)c(=O)n(CCC#N)c2n1`, the Potency was > 20 µM (inactive).

Take `COC(=O)N1CCC2(CCN(Cc3nccs3)CC2)CC1`: the Potency was > 20 µM (inactive).

For the compound `COc1cccc(Cn2c(=O)c(-c3cccc(C#N)c3)nc3cnc(N4CCN(C)CC4)nc32)c1`, the Potency was > 20 µM (inactive).

In the case of `CN1CCN(c2cc(-c3ccc(N(C)C)cc3)ncn2)CC1`, the Potency is > 20 µM (inactive).

In the case of `Cc1noc(C)c1C(=O)N1CCC2(CCCN(Cc3ccccc3)C2)CC1`, the Potency is > 20 µM (inactive).

On to `CC(=O)NCCNc1ncnc2ccc(-c3ccccc3C#N)cc12`, for which the Potency was > 20 µM (inactive).

As for `COc1cccc(-c2nc(NC3CCNCC3)c3ccccc3n2)c1`, the Potency is > 20 µM (inactive).

As for `COc1ccccc1-c1cncnc1NCCNC(C)=O`, the Potency is > 20 µM (inactive).

On to `O=C(c1ccco1)N1CCC2(CCCN(C(c3ccccc3)c3ccccc3)C2)CC1`, for which the Potency is > 20 µM (inactive).

Regarding `Cn1cccc1C(=O)N1CCC2(CCCN(c3ccncc3)C2)CC1`, the Potency was > 20 µM (inactive).

As to `O=c1c(-c2cccs2)nc2cncnc2n1-c1ccccc1`, the Potency is 18.2 µM (inactive).

With `CS(=O)(=O)Nc1cccc(-c2nc(-n3ccnc3)c3ccccc3n2)c1`, the Potency was > 20 µM (inactive).

For the compound `COc1ccccc1CNc1ncnc2ccc(-c3cccc(C#N)c3)cc12`, the Potency is > 20 µM (inactive).

As for `Cc1nc2cnc(N(C)C)nc2n(Cc2cccs2)c1=O`, the Potency was > 20 µM (inactive).

Take `CS(=O)(=O)N1CCC2(CCCN(C(=O)Nc3cccc(F)c3)C2)CC1`: the Potency is > 20 µM (inactive).
